Experimental data from the supplement of paper PMC11732987, “Enantioselective OTUD7B fragment discovery through chemoproteomics screening and high-throughput optimisation” (Communications Chemistry, 2025).

Tests used:
Assay in all cases: log2 ratio of Biotin-Ahx-Ub-VS probe labelling (fragment/DMSO); higher = less target engagement (more negative = stronger competition), active = hit call of the paper (q ≤ 0.05, log2 ratio ≤ -1)
Conditions in all cases: compound concentration: 200 uM; treatment time: 3 h
USP19 = biological target: T1, USP19 (UniProt O94966)
T1 sequence (whole entry): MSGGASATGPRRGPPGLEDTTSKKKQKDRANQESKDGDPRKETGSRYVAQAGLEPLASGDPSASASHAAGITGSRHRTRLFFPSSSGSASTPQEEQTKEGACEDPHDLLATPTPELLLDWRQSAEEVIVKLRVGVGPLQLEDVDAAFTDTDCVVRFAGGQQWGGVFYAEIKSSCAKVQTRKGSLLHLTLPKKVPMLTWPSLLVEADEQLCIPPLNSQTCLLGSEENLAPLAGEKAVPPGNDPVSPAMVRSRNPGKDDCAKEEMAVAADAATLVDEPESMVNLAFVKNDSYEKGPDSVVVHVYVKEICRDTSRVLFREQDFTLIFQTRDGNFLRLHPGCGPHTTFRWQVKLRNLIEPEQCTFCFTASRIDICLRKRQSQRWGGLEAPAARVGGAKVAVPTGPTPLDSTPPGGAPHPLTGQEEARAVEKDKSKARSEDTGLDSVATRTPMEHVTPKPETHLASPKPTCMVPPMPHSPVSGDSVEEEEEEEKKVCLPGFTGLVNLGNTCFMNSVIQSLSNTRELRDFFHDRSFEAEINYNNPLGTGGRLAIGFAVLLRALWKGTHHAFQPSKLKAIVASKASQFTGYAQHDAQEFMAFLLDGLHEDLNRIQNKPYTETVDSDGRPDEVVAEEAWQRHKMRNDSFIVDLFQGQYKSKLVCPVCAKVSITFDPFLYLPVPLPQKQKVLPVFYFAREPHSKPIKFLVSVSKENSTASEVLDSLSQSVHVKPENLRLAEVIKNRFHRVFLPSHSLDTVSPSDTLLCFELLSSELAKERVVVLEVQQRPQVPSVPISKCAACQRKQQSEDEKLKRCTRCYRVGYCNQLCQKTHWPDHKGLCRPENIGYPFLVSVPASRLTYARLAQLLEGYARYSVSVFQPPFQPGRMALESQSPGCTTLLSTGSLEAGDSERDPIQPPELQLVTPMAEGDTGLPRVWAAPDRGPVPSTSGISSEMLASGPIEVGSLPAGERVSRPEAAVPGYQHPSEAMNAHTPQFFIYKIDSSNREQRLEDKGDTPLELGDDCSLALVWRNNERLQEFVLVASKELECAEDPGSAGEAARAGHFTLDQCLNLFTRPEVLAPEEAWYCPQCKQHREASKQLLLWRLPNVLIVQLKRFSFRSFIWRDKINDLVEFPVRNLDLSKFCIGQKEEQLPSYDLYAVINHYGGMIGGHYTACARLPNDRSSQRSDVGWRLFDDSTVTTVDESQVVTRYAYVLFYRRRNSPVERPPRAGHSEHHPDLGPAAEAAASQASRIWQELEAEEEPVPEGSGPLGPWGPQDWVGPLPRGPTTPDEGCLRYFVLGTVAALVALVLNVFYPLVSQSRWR
In short: (§1)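 Average log2 ratios of fragment over vehicle were obtained by unpaired t-test from global-median-normalised Spectronaut label-free quantities. Proteins with ≥2 unique peptides were included. HEK293T lysate (495 µg per sample) was treated in triplicate with fragment at 200 µM or vehicle for 3 h, then with Biotin-Ahx-Ub-VS at 0.5 µM final for 1 h, and labelled DUBs were NeutrAvidin-enriched and run by diaPASEF LC-MS/MS.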

USP24 = USP24 (UniProt Q9UPU5)
Sequence of USP24 (Q9UPU5 whole entry): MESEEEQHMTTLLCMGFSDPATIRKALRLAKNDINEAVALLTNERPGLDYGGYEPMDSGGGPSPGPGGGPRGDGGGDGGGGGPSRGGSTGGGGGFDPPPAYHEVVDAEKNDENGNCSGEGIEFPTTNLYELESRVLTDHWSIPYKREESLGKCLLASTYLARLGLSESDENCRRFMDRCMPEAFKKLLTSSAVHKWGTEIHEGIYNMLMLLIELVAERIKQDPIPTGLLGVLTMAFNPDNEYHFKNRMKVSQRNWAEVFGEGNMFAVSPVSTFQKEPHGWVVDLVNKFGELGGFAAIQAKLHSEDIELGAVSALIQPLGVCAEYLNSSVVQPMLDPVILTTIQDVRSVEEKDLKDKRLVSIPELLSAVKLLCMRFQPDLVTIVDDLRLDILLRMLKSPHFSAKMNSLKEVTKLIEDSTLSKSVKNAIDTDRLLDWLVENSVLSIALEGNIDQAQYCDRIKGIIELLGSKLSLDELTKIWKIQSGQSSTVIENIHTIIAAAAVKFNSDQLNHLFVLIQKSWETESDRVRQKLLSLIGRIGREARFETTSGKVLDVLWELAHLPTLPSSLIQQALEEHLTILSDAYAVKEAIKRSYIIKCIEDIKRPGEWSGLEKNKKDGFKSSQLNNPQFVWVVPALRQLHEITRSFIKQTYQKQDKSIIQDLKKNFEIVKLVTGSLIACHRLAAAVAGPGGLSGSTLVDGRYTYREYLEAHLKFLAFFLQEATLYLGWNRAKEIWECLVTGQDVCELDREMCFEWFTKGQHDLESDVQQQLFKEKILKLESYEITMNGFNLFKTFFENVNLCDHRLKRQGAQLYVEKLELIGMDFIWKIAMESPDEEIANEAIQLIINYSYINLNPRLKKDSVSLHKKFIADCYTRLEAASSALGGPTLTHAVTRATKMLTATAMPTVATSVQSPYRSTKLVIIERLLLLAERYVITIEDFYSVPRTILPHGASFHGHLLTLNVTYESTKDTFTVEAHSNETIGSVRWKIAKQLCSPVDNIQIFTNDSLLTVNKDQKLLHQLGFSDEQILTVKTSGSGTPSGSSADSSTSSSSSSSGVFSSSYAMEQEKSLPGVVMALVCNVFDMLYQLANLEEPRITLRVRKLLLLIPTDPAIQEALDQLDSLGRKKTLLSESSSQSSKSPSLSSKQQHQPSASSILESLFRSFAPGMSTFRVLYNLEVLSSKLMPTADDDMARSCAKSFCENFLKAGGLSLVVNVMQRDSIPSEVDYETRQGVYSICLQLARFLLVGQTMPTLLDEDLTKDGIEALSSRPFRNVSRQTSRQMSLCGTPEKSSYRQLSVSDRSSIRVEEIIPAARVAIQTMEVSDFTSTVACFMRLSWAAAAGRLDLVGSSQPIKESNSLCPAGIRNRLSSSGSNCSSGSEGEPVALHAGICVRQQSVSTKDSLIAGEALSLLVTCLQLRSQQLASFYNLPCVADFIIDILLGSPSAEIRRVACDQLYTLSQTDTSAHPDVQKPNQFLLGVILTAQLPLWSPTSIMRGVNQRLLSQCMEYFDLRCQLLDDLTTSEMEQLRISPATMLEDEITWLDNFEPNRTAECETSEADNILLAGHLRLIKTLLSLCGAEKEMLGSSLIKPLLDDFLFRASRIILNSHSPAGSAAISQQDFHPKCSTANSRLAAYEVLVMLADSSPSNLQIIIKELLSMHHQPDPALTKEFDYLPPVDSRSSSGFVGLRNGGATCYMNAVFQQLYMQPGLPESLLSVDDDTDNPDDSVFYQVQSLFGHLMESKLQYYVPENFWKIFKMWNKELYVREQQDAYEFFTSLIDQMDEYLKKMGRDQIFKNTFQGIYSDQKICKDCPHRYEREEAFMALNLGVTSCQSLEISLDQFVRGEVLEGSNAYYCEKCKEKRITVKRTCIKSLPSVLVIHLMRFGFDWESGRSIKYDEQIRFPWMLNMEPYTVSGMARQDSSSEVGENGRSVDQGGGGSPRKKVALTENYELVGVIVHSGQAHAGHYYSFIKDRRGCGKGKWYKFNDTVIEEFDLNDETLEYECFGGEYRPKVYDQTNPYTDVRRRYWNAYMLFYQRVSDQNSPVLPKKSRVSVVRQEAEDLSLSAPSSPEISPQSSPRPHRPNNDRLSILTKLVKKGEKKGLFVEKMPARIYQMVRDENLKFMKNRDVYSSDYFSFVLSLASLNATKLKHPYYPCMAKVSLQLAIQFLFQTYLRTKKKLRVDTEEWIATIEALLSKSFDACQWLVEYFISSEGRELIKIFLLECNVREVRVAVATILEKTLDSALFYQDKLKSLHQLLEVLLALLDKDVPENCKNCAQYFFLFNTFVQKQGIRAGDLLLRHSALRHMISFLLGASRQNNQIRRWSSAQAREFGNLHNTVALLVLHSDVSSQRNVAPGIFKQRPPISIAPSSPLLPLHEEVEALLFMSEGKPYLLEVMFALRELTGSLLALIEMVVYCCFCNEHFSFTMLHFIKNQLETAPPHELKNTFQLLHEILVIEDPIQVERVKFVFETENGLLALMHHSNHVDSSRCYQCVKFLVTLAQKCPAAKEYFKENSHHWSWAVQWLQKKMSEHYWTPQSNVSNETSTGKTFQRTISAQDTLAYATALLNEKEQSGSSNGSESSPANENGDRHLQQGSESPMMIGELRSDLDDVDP
In short: as §1

USP25 = biological target: T2, USP25 (UniProt Q9UHP3)
T2 sequence (whole entry): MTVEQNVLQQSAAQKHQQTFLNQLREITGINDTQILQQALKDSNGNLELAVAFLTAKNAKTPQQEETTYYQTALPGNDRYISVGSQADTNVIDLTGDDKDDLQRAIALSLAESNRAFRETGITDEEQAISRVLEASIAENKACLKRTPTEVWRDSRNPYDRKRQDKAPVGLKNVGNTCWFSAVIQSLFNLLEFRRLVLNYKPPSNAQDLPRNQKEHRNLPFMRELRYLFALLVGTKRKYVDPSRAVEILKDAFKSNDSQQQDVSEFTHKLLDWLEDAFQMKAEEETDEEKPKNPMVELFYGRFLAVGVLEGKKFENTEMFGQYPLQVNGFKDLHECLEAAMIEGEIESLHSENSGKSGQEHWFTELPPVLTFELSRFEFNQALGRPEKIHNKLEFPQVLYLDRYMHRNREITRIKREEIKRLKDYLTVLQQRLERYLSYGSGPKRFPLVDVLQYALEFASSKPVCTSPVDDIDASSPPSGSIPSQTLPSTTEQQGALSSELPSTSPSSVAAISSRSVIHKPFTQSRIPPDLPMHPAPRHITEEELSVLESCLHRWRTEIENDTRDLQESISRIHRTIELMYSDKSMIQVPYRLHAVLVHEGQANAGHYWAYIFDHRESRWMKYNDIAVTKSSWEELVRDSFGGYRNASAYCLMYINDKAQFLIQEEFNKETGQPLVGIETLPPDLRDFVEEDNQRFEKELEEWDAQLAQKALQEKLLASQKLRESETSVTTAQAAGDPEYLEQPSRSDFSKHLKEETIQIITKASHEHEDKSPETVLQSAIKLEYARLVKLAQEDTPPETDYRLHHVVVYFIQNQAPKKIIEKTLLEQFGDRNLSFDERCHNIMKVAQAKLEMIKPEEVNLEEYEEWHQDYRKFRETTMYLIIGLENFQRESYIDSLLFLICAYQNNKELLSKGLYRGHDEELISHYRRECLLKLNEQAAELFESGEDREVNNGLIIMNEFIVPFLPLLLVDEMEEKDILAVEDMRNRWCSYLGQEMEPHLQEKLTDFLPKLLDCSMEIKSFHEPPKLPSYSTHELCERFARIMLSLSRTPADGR
In short: as §1

USP28 = biological target: T3, USP28 (UniProt Q96RU2)
T3 sequence (whole entry): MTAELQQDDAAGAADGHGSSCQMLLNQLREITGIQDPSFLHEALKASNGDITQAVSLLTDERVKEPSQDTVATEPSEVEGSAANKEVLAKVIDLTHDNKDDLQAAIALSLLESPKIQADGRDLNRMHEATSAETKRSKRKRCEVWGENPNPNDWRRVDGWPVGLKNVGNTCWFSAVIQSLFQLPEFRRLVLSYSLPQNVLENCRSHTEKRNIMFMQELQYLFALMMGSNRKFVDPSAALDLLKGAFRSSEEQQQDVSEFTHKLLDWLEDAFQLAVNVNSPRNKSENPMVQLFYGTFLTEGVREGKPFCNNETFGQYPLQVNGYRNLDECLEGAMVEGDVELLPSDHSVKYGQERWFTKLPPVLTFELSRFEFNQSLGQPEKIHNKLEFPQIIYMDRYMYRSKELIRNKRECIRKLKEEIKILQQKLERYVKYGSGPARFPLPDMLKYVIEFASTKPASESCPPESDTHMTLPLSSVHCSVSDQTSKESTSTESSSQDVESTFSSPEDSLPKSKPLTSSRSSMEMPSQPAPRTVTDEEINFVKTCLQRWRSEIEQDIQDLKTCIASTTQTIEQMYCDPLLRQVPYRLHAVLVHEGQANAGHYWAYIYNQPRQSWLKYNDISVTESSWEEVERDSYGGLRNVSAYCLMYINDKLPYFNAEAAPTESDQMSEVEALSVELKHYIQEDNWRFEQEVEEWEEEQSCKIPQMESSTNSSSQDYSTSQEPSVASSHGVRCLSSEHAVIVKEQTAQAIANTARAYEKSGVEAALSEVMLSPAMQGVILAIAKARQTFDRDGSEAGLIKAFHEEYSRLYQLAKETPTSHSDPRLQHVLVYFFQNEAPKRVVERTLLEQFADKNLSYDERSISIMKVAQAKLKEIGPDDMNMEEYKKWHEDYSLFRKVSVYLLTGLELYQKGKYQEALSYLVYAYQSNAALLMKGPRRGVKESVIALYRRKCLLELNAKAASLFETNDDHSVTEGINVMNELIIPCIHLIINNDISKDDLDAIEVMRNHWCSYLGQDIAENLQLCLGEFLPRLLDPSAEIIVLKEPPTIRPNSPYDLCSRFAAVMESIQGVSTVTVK
In short: as §1

Measured: log2 ratio of Biotin-Ahx-Ub-VS probe labelling

Cc1cc(CC(C)NC(=O)CCl)n[nH]1 (centres undefined)
inactive: USP19 -0.257 | USP24 -0.17 | USP25 -0.198 | USP28 -0.332
